Laboratory results: ChEMBL document CHEMBL4513216, “Probing the Open Global Health Chemical Diversity Library for Multistage-Active Starting Points for Next-Generation Antimalarials” (ACS Infect Dis, 2020)
The whole screen tested about 65,000 compounds, of which about 2,100 (3.2%) showed an effect of 50% or more. The median lay at about -52%. The list comes from a sample in which strong results are over-represented; it also holds similar structures and randomly drawn compounds.

system: Plasmodium falciparum; assay: Screen against P. falciparum Asexual Blood Stage (ABS), at 5uM; assay type: functional, Dd2; settings: tested at 5 uM

Compound | INHIBITION
O=C(CCN1CCCO1)NC1CCCN(CC2CCCCC2)C1 (configuration not stated) | -105%
Cc1csc2ncnc(N3CCC(Cn4cc(C(C)(C)N)nn4)CC3)c12 | 35%
CCS(=O)(=O)CC(=O)NCC1(c2c(F)cccc2F)CCCC1 | -90.7%
Cc1ccc2c(c1)C(NC1CCN(C)CC1)CCCO2 (configuration not stated) | 66.8%
Cc1ccc(CN2Cc3ccccc3OC3(CCC(CO)CC3)C2)s1 (configuration not stated) | -106%
CN1CCOC(CNCCOc2cccc(C#N)c2)C1 (configuration not stated) | -70.4%
CC1N(c2cnn(C)c2)C(=O)COC12CCN(c1ncccn1)CC2 (configuration not stated) | -127%
c1ccc(-c2nc(CCNC3CCOC4(CCOCC4)C3)no2)cc1 (configuration not stated) | -81.3%
Cc1cc(N(C)CCN(C)C)n2nc(C)cc2n1 | -113%
c1nc2n(c1CN1CCCC1)CCN(C1CCOCC1)CC2 | -7.43%
CCNC(=O)COc1cc(CC)c2c(C)nn(-c3ccc(C)cc3)c2n1 | -21.1%
CC(=O)NCc1nn(C)c2c1CN(Cc1ccsc1)C2 | -24.6%
COc1cc2c(cc1CN1CCCCC1CN1CCOCC1)CCC2 (configuration not stated) | 65.9%
Fc1ccc(CN2CCC3(CC2)CN(c2ccccn2)CCO3)cc1 | 49%
CC(=O)c1cc(CN2C[C@@H](NS(=O)(=O)N(C)C)[C@H](C(C)C)C2)cs1 | 32.8%
Cc1nnc(SCC(=O)NCc2ccc3c(c2)CCC(=O)N3)s1 | -34.4%
Cc1n[nH]c(NC(=O)c2ccc(COCC(F)(F)F)cc2)c1C | -94.3%
CSc1ccc(CN2C[C@@H]3CC[C@@](O)(c4ccc(C)cn4)[C@@H]3C2)cc1 | 57.5%
CSCCCNC(=O)C(c1ccccc1C)N(C)C (configuration not stated) | -35.8%
O=C(NC1CCCN(CCCc2ccccc2)C1)c1ccncc1 (configuration not stated) | -29.1%
Cc1ccc(N2CCO[C@H]3CN(C(=O)c4cccc(C)n4)C[C@H]32)nn1 | -46.4%
CC(C)(C)OC(=O)NC(C)(C(N)=O)c1cccc(Cl)c1 (configuration not stated) | -135%
COC(=O)NCCC(=O)NC(c1ccc(Cl)cc1)C(F)(F)F (configuration not stated) | 63.6%
CC(=O)NCC(=O)N1Cc2nccn2CC(COc2cccnc2)C1 (configuration not stated) | -98.1%

Compound | INHIBITION
O=C1C[C@@H]2CC[C@H](CN1)N2C(=O)Cc1ccsc1 | -114%
CS(=O)(=O)CCC(=O)N1C[C@H]2CC[C@@H](C1)N(Cc1ccccc1)C2=O | -72.6%
CC(C)OCCCN1CCCC(c2nc3ccccc3n2C(C)C)C1 (configuration not stated) | 56%
Cc1ccc(N2C[C@@H]3CN(C(=O)c4ccccc4)CCO[C@@H]3C2)nn1 | -12.5%
COCCCNC1N=C(n2nc(C)cc2C)Nc2sc3c(c21)CCCC3 (configuration not stated) | 46.7%
c1ccc(CN2CCC(NCCc3ccc4c(c3)CCO4)CC2)nc1 | 36%
Cc1ccc(N2CCCC(NCc3nc(C)c(C)o3)C2)nn1 (configuration not stated) | -26.7%
Cc1nc(CN2CCCC(N(C)CCCc3ccccc3)C2)no1 (configuration not stated) | -0.463%
COc1cc(CNCc2c(C(C)C)nn(C)c2N(C)C)ccn1 | -67.4%
CN(C)C(C)(C)CNC(=O)C(C)(C)c1ccccc1F | 53.3%
COc1cccc(CN2CC[C@H]3[C@@H](C2)[C@H](c2ccsc2)CN3C(C)=O)c1 | 54.8%
c1cnn(CCNCCCOc2ccc3c(c2)OCO3)c1 | 23.5%
Cn1ccnc1CN1CCCN(C(=O)CC(C2CC2)C2CC2)CC1 | -16.7%
COc1c(CNC2CCOc3c(Cl)cccc32)c(C)nn1C (configuration not stated) | 10.1%
COc1ccc2[nH]nc(CN3CCC(C(C)N4CCCC4)CC3)c2c1 (configuration not stated) | 38.8%
CCc1csc(C2CCCN(C(=O)c3ncccn3)C2)n1 (configuration not stated) | -94%
COCc1cn([C@@H]2c3ccccc3C3(CCNCC3)[C@H]2O)nn1 | -24.9%
Cc1ccc(-c2noc(CN3CCc4cncnc4C3)n2)cc1 | 59.7%
C[C@@H]1CN(CCOc2ccc(Cl)cc2)CC[C@@]1(O)C1CCOCC1 | -28.8%
Cc1cc(C(=O)Nc2ccc3oc(=O)n(CCN(C)C)c3c2)c(C)o1 | 8.61%
Cc1cc(C)n(CC2CN(CC(=O)NCc3ccccn3)CCO2)n1 (configuration not stated) | -102%
CC(=O)c1cc(CN2CCCC2c2nc3ccc(C)cc3[nH]2)cs1 (configuration not stated) | 50.3%
CCO[C@H]1C[C@@H](O)C12CCN(C1Cc3ccccc3C1)CC2 | -26.8%
O=C1CCCN1Cc1ncn2c1CN(C(=O)N1CCCC1)CCC2 | -29.5%

Compound | INHIBITION
CN(Cc1ccoc1)C(=O)Cn1ncc(N(C)C)cc1=O | -36.7%
CN(C)S(=O)(=O)N1CC[C@]2(O)CCN(CCCc3cccnc3)C[C@@H]2C1 | -62.2%
Cc1ccc(N2CC[C@H]3CO[C@H](CN(C)Cc4ccco4)[C@H]3C2)nn1 | -35.9%
Cn1nccc1CNC(=O)Nc1cc(C(F)(F)F)c[nH]c1=O | -32.9%
Cn1ccnc1SCCNC1CCN(c2nc3ccccc3s2)CC1 | 59.7%
CCc1ccc(C(=O)N2CC[C@H](Oc3cccnc3C)[C@@H](O)CC2)cc1 | -41%
O=C(c1ccc2c(c1)CCCC2)N1CCN(c2cnccn2)CC1 | 45%
CSc1nccc(N2CCC(NCc3ccc4c(c3)OCO4)CC2)n1 | 51.4%
CCOCc1nc(-c2ccc(F)cc2Cl)n(C)n1 | -121%
CCc1nc(C2CCCN2CCCS(=O)(=O)c2ccccc2)no1 (configuration not stated) | 48.7%
O=C(CCC1CCCN(C(=O)CCc2ccc(F)c(F)c2)C1)NC1CC1 (configuration not stated) | -157%
COCCOCC(=O)Nc1ccc(F)cc1C | -33.5%
Cc1ccc2nc(C3CCCN3Cc3nnc(C)s3)[nH]c2c1 (configuration not stated) | -102%
CC(C)[C@@H](N)C(=O)NCc1cccnc1N1CCc2ccccc2C1 | 29%
COc1cc(-c2cccc3c2OC(CN)C3)cc(OC)c1OC (configuration not stated) | 46.9%
COc1ccc(CCC2CCCCN2)cc1OC (configuration not stated) | -112%
CC(NCc1ccc(C(C)(C)C)cc1)c1ccc(S(C)(=O)=O)cc1 (configuration not stated) | -7.37%
CCCS(=O)(=O)N1CCC2(CC1)CN(CC1CCOC1)c1ccccc12 (configuration not stated) | 50.8%
CO[C@H]1CN(C(=O)OC(C)(C)C)CC1NCc1ccco1 (some centres not stated) | -47.8%
CC(C)(C)c1csc(CCNC(=O)[C@H](c2ccccc2)n2cnnn2)n1 | -92.7%
COc1cc(CNC(C)c2ccc(F)c(F)c2)cc2c1OCCO2 (configuration not stated) | -7.66%
CSCCN1CCC(NC(=O)c2cccc(C3CCCNC3)c2)CC1 (configuration not stated) | -131%
CCOc1nn(CC)cc1-c1nnc(SCc2ccccn2)n1C | -121%
CC(O)Cc1cn(CC2CCN(c3nccc4occc34)CC2)nn1 (configuration not stated) | -39.4%

Compound | INHIBITION
COc1cccc(CN2CC(=O)N(c3ccccc3C)CC2C)c1OC (configuration not stated) | 53.8%
O=C(COCC1CC1)NCC(c1ccccc1)N1CCc2sccc2C1 (configuration not stated) | -122%
Cc1nc(CNCc2c(C)nn(C)c2N2CCOCC2)cs1 | 27.5%
Cc1nc[nH]c1CN1CCCN(c2nc3ccccc3s2)CC1 | 54.8%
OCC1CCC2(CC1)CN(Cc1ccsc1)Cc1ccccc1O2 (configuration not stated) | -50.7%
Cc1ccc([C@]2(O)CC[C@H]3CN(Cc4ccc(Cl)cc4Cl)C[C@H]32)nc1 | 66.6%
COc1ccc(CN2CCCn3cnc(COC(C)C)c3C2)cc1 | -12.6%
CN1CCN(c2ccc(Br)cc2NC(=O)c2ccco2)CC1 | 53%
CCN1CCC(CNCc2cc(OC)ccc2OC)C1 (configuration not stated) | 57.9%
CCCn1ncc(CN2C[C@@H]3CCCN3C[C@H]2Cc2ccccc2)c1C | 57.8%
CC(O)CN1CCN(Cc2csc(-c3ncccn3)n2)CC1 (configuration not stated) | -107%
O=C(NCCNc1cccnc1)C(c1cccnc1)N1CCCC1 (configuration not stated) | -11.7%
CN(Cc1ccccc1)C(=O)CSc1ccc2c(c1)OCCO2 | -122%
O=C(CC1CC1)NCc1cn2c(n1)CN(Cc1cccc(F)c1)CC2 | -52%
CCOCC(O)CN1CCN(C(=O)c2ccc(C)nc2)CC1 (configuration not stated) | 60.7%
COC[C@@]12CCC[C@@H]1CN(C(=O)CN(C)C)C2 | -1.68%
COCC(=O)N(C)Cc1nc(N2CCCC2)ncc1-c1ccncc1 | -9.28%
COCC(=O)N1C[C@H]2CCC[C@@]2(COC)C1 | -47.2%
O=C(C[C@@H]1COC[C@H]2CN(CC3CCOCC3)C[C@@H]12)N1CCCCO1 | -22.4%
Cc1nc(COc2ccc(CNCCn3cccn3)cc2)cs1 | -107%
CN1CCC2(CCN(S(=O)(=O)c3ccc(-c4cnco4)s3)CC2)C1 | 68.4%
O=C(NC1CCC1)C1=NOC2(CCN(Cc3ccco3)C2)C1 (configuration not stated) | -31.3%
CC(C)(C)NS(=O)(=O)c1ccccc1CNCc1cccc(O)c1 | 56.9%
COc1ccccc1C1CNCCN1C(=O)c1ccc(F)cc1 (configuration not stated) | 69.7%

Compound | INHIBITION
Cc1cnc(CCNc2cccc(CC3CCCNC3)n2)s1 (configuration not stated) | 65.5%
CCC[C@H]1CN(S(=O)(=O)c2cc(C)ccc2C)C[C@@H]1N | 68.6%
Cc1cnn(CCNCC(O)COc2ccc(Cl)cc2)c1 (configuration not stated) | -16.9%
Cc1cnn(CC2CCCN2C(=O)Cc2cccs2)c1 (configuration not stated) | -35.5%
CN(C)CC1(O)CCN(S(=O)(=O)c2ccc(F)cc2)C1 (configuration not stated) | 36.6%
CCCC(=O)N1Cc2ccccc2CC2(CCN(C)C2)C1 (configuration not stated) | 8.68%
Cc1cnn(CCNCC(O)COc2ccc(C#N)cc2)c1 (configuration not stated) | -106%
c1cc(CNCc2cccc3c2OCCCO3)cc(Cn2cncn2)c1 | 48.9%
COc1ccc2c(c1)C(=O)NC1(CC2)CCN(Cc2ccncc2)C1 (configuration not stated) | -28.2%
Cc1ccc(N[C@@H]2CN(Cc3cc(C)on3)C[C@@H]3CCCO[C@@H]32)nn1 | -84.9%
Cc1ccc2c(c1)CN(C(=O)C1CCCCC1)C(CN(C)C)CO2 (configuration not stated) | 66%
COCCN(Cc1sccc1C)C(=O)C1CCN(C(C)C)CC1 | 57.7%
Cc1cc(-c2nccs2)nc(C2CCN(Cc3cccs3)CC2)n1 | 16.1%
COc1ccccc1N1CCC(CNS(=O)(=O)c2c(C)nn(C)c2C)C1 (configuration not stated) | -22.2%
CC(C)(C)CC(=O)NC(C)(C(N)=O)c1cccc(Cl)c1 (configuration not stated) | -54.6%
CCOCCCNC(=O)c1ccccc1S(C)(=O)=O | -120%
Cc1cnc(C)c(Oc2ccc(Cl)c(CN3CCCC3)c2Cl)n1 | -31.4%
CCCS(=O)(=O)CCSc1cccc(C#N)c1 | -113%
Oc1ccc2oc3c(c2c1CN1CCOCC1)CCCC3 | 19.1%
Cc1cncc(C(=O)NCCSCc2cccs2)c1 | -11%
Fc1cccc(C2CCCN2Cc2nnnn2C2CC2)c1 (configuration not stated) | -26.9%
